The source of these data is PubChem BioAssay (NCATS).

Test [1] in a line: qHTS of pediatric cancer cell lines to identify multiple opportunities for drug repurposing: Primary screen for A673 cells (AID 1347092). Also: nearly all actives have a fitted effect of over 45% in size. The method in brief: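 Titration-based qHTS on A673 cells: MIPE compounds spanned 11 points (0.78 nM to 46 µM final), NPC compounds 8 points (0.59 nM to 46 µM final). Viability after 48 h was measured by ATP luminescence.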
Test [2] in a line: qHTS of pediatric cancer cell lines to identify multiple opportunities for drug repurposing: Primary screen for SK-N-MC cells (AID 1347093). Also: series mostly up to about 46 µM. An outline of the steps:
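Metabolically active cells were quantified by ATP-dependent luminescence (CellTiter-Glo, 15 min at room temperature) following 48 h treatment. Cells had been plated at 500-1,000 per well and settled for 5 h beforehand.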
A general note: In qHTS, concentration-response curves come from the screen itself.

Test [3] can be described thus: qHTS of pediatric cancer cell lines to identify multiple opportunities for drug repurposing: Primary screen for BT-37 cells (AID 1347094). Also: series mostly up to about 57 µM. An outline of the steps:
(§1)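 CRCs from 8- or 11-point titrations (lowest final 0.59 nM NPC, 0.78 nM MIPE). Cell viability: CellTiter-Glo after 48 h incubation, 15 min room-temperature development, luminescence imaging.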

The nature of test [4]: qHTS of pediatric cancer cell lines to identify multiple opportunities for drug repurposing: Primary screen for Saos-2 cells (AID 1347097). Also: nearly all actives have a fitted effect of over 40% in size. The method in brief: as §1
Test [5] in a line: qHTS of pediatric cancer cell lines to identify multiple opportunities for drug repurposing: Primary screen for SK-N-SH cells (AID 1347098).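 Also: DMSO served as neutral control and bortezomib at 2.3 µM as positive control; nearly all actives have a fitted effect of over 65% in size.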 An outline of the steps: (§2)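 Cells (500-1,000/well) rested 5 h, then received compounds for 48 h; metabolically active cells were measured by CellTiter-Glo luminescence. Final concentrations spanned up to 46 µM (MIPE, 11-point) or 0.59 nM-46 µM (NPC, 8-point) in primary screens, 11-point in follow-ups.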

Test [6] is described as follows: qHTS of pediatric cancer cell lines to identify multiple opportunities for drug repurposing: Primary screen for NB1643 cells (AID 1347099). Also: nearly all actives have a fitted effect of over 50% in size. An outline of the steps: as §1
The nature of test [7]: qHTS of pediatric cancer cell lines to identify multiple opportunities for drug repurposing: Primary screen for LAN-5 cells (AID 1347100). The method in brief:
(§3)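 Viability after 48 h compound treatment at 37C, 500-1,000 cells/well, read as ATP luminescence with CellTiter-Glo. Primary screens used 11-point (MIPE, 0.78 nM-46 µM) or 8-point (NPC, 0.59 nM-46 µM) final concentrations; follow-up screens used 11-point dilutions.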

A short description of test [8]: qHTS of pediatric cancer cell lines to identify multiple opportunities for drug repurposing: Primary screen for BT-12 cells (AID 1347101). Also: nearly all actives have a fitted effect of over 25% in size. The method in brief:
as §2

A short description of test [9]: qHTS of pediatric cancer cell lines to identify multiple opportunities for drug repurposing: Primary screen for Rh18 cells (AID 1347102). Also: nearly all actives have a fitted effect of over 65% in size. The method in brief:
as §3

Test [10] in a line: qHTS of pediatric cancer cell lines to identify multiple opportunities for drug repurposing: Primary screen for OHS-50 cells (AID 1347103). Also: nearly all actives have a fitted effect of over 40% in size. Also: potency is read from the fitted curve at half-maximal effect. An outline of the steps: as §2
A short description of test [11]: qHTS of pediatric cancer cell lines to identify multiple opportunities for drug repurposing: Primary screen for RD cells (AID 1347104). Also: nearly all actives have a fitted effect of over 55% in size. The method in brief: as §1
Test [12] is described as follows: qHTS of pediatric cancer cell lines to identify multiple opportunities for drug repurposing: Primary screen for control Hh wild type fibroblast cells (AID 1347106).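 Also: series mostly up to about 46 µM; a drop in luminescence marks cytotoxicity and a rise apparent proliferation; nearly all actives have a fitted effect of over 55% in size.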 The method in brief:
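Cells (500-1,000/well) in growth media were settled 5 h at 37 degrees C, then given compounds for 48 h. Viability was read as CellTiter-Glo luminescence. Primary runs used MIPE at 11 points (0.78 nM-46 µM) and NPC at 8 points (0.59 nM-46 µM); follow-ups used 11 points.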

A short description of test [13]: qHTS of pediatric cancer cell lines to identify multiple opportunities for drug repurposing: Primary screen for Rh30 cells (AID 1347107). Also: series mostly up to about 46 µM; nearly all actives have a fitted effect of over 75% in size. An outline of the steps:
as §3

Test [14] can be described thus: qHTS of pediatric cancer cell lines to identify multiple opportunities for drug repurposing: Primary screen for Rh41 cells (AID 1347108).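 Also: series mostly up to about 46 µM; luminescence drop marks cytotoxic hits; nearly all actives have a fitted effect of over 70% in size.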 The method in brief: as §1
Test [15] can be described thus: qHTS of pediatric cancer cell lines to identify multiple opportunities for drug repurposing: Primary screen for NB-EBc1 cells (AID 1347095). An outline of the steps:
as §1

Test [16] in a line: qHTS of pediatric cancer cell lines to identify multiple opportunities for drug repurposing: Primary screen for U-2 OS cells (AID 1347096). Also: nearly all actives have a fitted effect of over 50% in size. An outline of the steps: as §3
The nature of test [17]: qHTS of pediatric cancer cell lines to identify multiple opportunities for drug repurposing: Primary screen for MG 63 (6-TG R) cells (AID 1347105). Also: nearly all actives have a fitted effect of over 50% in size. The method in brief: as §1

Results filed as inconclusive are left out. Calls of active or inactive are those of the source. Calls follow the shape of the dose curve; as a rule, active = well fitted curve in the direction sought with a large enough effect; inconclusive = small, poorly fitted or top-dose-only effect, or another doubt; inactive = no such curve, though single readings can be large; an effect the other way counts as inactive or inconclusive.

Consider `C=CCc1ccccc1OCC(O)CNC(C)C` (stereo unspecified), for which the Potency entry in test [1], in test [2], in test [3], in [4], in test [5] and in test [6] was “inactive” each time. Moreover, the Potency result in [7], in test [8], in test [9], in test [10], in test [11] and in test [13] was “inactive” each time. Besides, the Potency entry in test [14] was “inactive”. The outcome in test [12] was inactive.

Take `CO[C@@]1(NC(=O)CSCC#N)C(=O)N2C(C(=O)O)=C(CSc3nnnn3C)CS[C@@H]21`: the Potency entry in test [1], in test [3], in [15], in test [16], in test [4] and in test [5] was “inactive” throughout. Also, the Potency entry in test [6], in [7], in test [8], in test [9], in test [10] and in test [11] was “inactive” throughout. The Potency result in [17], in test [13] and in [14] was “inactive” in each case.

Regarding `NC1=NCC2c3ccccc3Cc3ccccc3N12` (stereo unspecified), the Potency result in test [1], in test [3], in test [4], in [5], in test [6] and in test [7] was “inactive” in each case. For the same molecule, the Potency entry in test [10], in [11], in test [17], in test [13] and in test [14] was “inactive” throughout.

Take `COc1ccc(CCN(C)CCCC(C#N)(c2cc(OC)c(OC)c(OC)c2)C(C)C)cc1OC` (stereo unspecified): the Potency result in [1], in test [2], in [3], in test [16], in [4] and in test [5] was “inactive” in each case. Besides, the Potency result in test [6], in test [7], in test [9], in test [11] and in test [13] was “inactive” each time.

On to `CC(N=C(NC#N)Nc1ccncc1)C(C)(C)C` (stereo unspecified), for which the Potency result in [1], in [2], in test [3], in [4], in [6] and in [7] was “inactive” throughout. Besides, the Potency entry in test [8], in [9], in test [11], in test [17], in test [13] and in test [14] was “inactive” each time. Besides, the molecule was called inactive in test [12].

For `Cc1nc2c([nH]1)c(=O)n(C)c(=O)n2Cc1ccco1`, the Potency entry in test [1], in test [3], in test [15], in test [4], in [5] and in test [6] was “inactive” throughout. Besides, the Potency result in test [7], in [8], in [9], in test [10], in test [11] and in [17] was “inactive” each time. Besides, the Potency entry in test [13] and in test [14] was “inactive” in each case.

Consider `OC(CCN1CCCCC1)(c1ccccc1)C1CCCCC1` (stereo unspecified), for which the Potency entry in test [1], in [2], in test [15], in test [6], in test [7] and in [9] was “inactive” each time. The Potency entry in test [17], in test [13] and in test [14] was “inactive” in each case. Also, the result in [12] was inactive.

Turning to `O=C(O)CN(CCN(CC(=O)O)CC(=O)O)CCN(CC(=O)O)CC(=O)O`, the Potency result in test [1], in test [2], in test [16], in [4], in [5] and in test [6] was “inactive” in each case. For the same molecule, the Potency entry in test [8], in test [9], in test [10], in test [11], in test [17] and in test [13] was “inactive” throughout. Also, in test [14], the Potency entry is “inactive”. Moreover, the molecule was classed as inactive in test [12].

`CC(=O)OC(C)C[N+](C)(C)C` (stereo unspecified): the Potency entry in test [1], in [3], in test [15], in test [16], in test [4] and in test [5] was “inactive” throughout. In addition, the Potency result in [6], in test [7], in [8], in test [9], in test [10] and in test [11] was “inactive” throughout. Besides, the Potency result in test [13] and in test [14] was “inactive” each time. In test [12], the result was inactive.

In the case of `CN=C(NC#N)NCCSCc1nc[nH]c1C`, the Potency entry in test [1], in test [3], in [16], in [5], in [6] and in test [7] was “inactive” throughout. The Potency entry in test [8], in [9], in test [10], in test [11], in test [13] and in test [14] was “inactive” in each case.

As to `O=C(CCNNC(=O)c1ccncc1)NCc1ccccc1`, the Potency result in test [1], in test [3], in test [15], in [4], in [5] and in [6] was “inactive” each time. Moreover, the Potency entry in test [7], in test [8], in test [9], in test [10], in test [11] and in test [13] was “inactive” in each case. Further, the Potency entry in test [14] is “inactive”. For the same molecule, the molecule was called inactive in [12].

For `CCOC(=O)C1=C(C)NC(C)=C(C(=O)OC)C1c1cccc(Cl)c1Cl` (stereo unspecified), the Potency entry in test [1], in test [3], in test [15], in [4], in test [6] and in test [7] was “inactive” each time. Also, the Potency result in test [9], in test [11], in [17], in [13] and in [14] was “inactive” in each case. Also, in test [12], the molecule was classed as inactive.

In the case of `CN(C(=O)CCCOc1ccc2[nH]c(=O)ccc2c1)C1CCCCC1`, the Potency entry in [1], in [2], in test [3], in [16], in [5] and in test [6] was “inactive” in each case. The Potency result in [7], in [9], in test [11], in test [17] and in [13] was “inactive” throughout. Further, the Potency in test [10] is 21.9 µM (active).

As to `C[N+](C)(C)CCCCCCCCCC[N+](C)(C)C`, the Potency result in test [1], in test [2], in test [3], in [16], in test [4] and in test [5] was “inactive” in each case. The Potency result in [6], in [7], in [9], in test [10], in test [11] and in test [13] was “inactive” each time. In addition, the Potency result in test [14] was “inactive”. Moreover, the molecule was called inactive in test [12].
